Active and inactive are the calls of the source.

Here are results for five molecules from PubChem BioAssay.

In experiment [1] the target is Albumin (Bos taurus) (UniProt P02769). The experiment in a line: bovine serum albumin binders on microarray, profiling panel, artefact control for SMM control protein annotation, biochemical, small-molecule microarray, Alexa647 label, 635/667 nm fluorescence (AID 1118).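 Note: score merges 667 nm emission intensity and signal-to-noise per printed compound spot.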 As to conditions: BSA-A647 binding, fluorescence 635 nm, higher = more signal.
Sequence of Albumin (Bos taurus) (P02769 whole entry, looked up): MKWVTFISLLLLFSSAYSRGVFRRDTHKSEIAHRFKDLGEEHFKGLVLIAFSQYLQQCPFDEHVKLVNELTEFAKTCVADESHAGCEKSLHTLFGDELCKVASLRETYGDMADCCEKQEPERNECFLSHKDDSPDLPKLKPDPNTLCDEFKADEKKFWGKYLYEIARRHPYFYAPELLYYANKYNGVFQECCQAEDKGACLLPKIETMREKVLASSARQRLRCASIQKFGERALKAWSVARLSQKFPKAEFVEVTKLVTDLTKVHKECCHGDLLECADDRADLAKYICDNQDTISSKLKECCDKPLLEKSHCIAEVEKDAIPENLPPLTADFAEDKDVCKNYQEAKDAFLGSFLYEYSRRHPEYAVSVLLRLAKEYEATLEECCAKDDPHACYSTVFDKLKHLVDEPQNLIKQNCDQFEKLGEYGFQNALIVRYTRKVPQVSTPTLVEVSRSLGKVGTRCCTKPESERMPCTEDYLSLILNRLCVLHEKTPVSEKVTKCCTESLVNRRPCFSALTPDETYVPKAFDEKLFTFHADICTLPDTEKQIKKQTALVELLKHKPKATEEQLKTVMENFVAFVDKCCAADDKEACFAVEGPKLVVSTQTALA
Experiment [2] is described as follows: small-molecule microarray binders of probe aXIP, primary screen, biochemical, NeuroSMM set, 635/667 nm fluorescence (AID 1119).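 Note: probe is the protein aXip251-270 applied at 1 µg/mL to compound-printed slides; binding of probe to printed compounds measured as 667 nm fluorescence plus signal to noise.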 The following applies: higher = more signal, called active from +8 up or from −8 down.
Experiment [3] is described as follows: small-molecule binders of probe aNOTCH3, primary screen, biochemical, small-molecule microarray, 635/667 nm fluorescence (AID 1120).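 Note: probe is a biotin-tagged antibody raised against NOTCH3 rather than NOTCH3 protein; score merges spot fluorescence near 667 nm with spot signal to noise.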 The following applies: higher = more signal.
A short description of experiment [4]: small-molecule binders of probe aNOTCH2, primary screen, biochemical, small-molecule microarray, 635/667 nm fluorescence (AID 1121).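 Note: score merges feature fluorescence read at 667 nm with its signal to noise.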 As to conditions: higher = more signal.
For experiment [5], the target named is Carbonic anhydrase 2 (Homo sapiens) (UniProt P00918). The experiment is described as follows: CAII small-molecule binders, profiling panel, biochemical, small-molecule microarray, Alexa647-labelled CAII (AID 1122). The following applies: CAII-A647 binding fluorescence, higher = more signal.
A short description of experiment [6]: COS7 lysate on small-molecule microarray, probe aHis, 635 nm (AID 1123).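 Note: z-score combines 667nm fluorescence intensity with signal-to-noise per printed compound spot.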 The following applies: COS7 cell lysate, fluorescence, higher = more signal.
The nature of experiment [7]: compound binding in COS7 lysate, probe aLAP1, primary screen, cell lysate, small-molecule microarray (AID 1124).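 Note: lysate comes from COS7 cells expressing LAP1 and is applied at 0.3 µg/mL; score merges spot fluorescence near 667 nm with signal-to-noise over triplicate slides.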 The following applies: probe aLAP1, fluorescence, higher = more signal.
Experiment [8] deals with Sam68 (KHDRBS1). The experiment is described as follows: Sam68 small-molecule binders, primary screen, biochemical, small-molecule microarray, 635 nm fluorescence (AID 1125).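 Note: score merges 667 nm channel intensity with signal to noise over triplicate slides.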 As to conditions: small-molecule microarray binding, higher = more signal.
In experiment [9] the test system is Chordin-like protein 2 (CHRDL2). The experiment is described as follows: CHRDL2 small-molecule binders, primary screen, biochemical, small-molecule microarray, 635 nm fluorescence (AID 1126).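 Note: printed compound slides probed with Chrdl2 protein at 4 µg/mL for 1 h at 4 C; score merges 667 nm emission intensity with signal to noise over three replicate slides.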 The following applies: small-molecule microarray binding, fluorescence 635 nm; higher = more signal.
Experiment [10] addresses Concanavalin-A (Canavalia ensiformis) (UniProt P02866). The experiment in a line: ConA small-molecule binders, primary screen, artefact control for SMM control protein annotation, biochemical, small-molecule microarray, Alexa647 label, 635 nm (AID 1127).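 Note: z combines 667 nm emission intensity with signal-to-noise across three replicate slides.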 The following applies: ConA-A647 binding fluorescence, higher = more signal.
Experiment [11] is described as follows: anti-His antibody binders, primary screen, artefact control for SMM control protein annotation, biochemical, small-molecule microarray, 635 nm fluorescence (AID 1128).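 Note: score merges feature fluorescence with signal-to-noise for each printed compound spot.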 As to conditions: anti-His Alexa647 antibody binding, higher = more signal.
Experiment [12] deals with Human papillomavirus type 1a E7 protein (residues 1-88). The experiment in a line: HPV1a E7 small-molecule binders, primary screen, biochemical, small-molecule microarray, residues 1-88, 635 nm (AID 1129). As to conditions: small-molecule microarray binding, fluorescence 635 nm; higher = more signal.
Experiment [13] addresses Focal adhesion kinase 1 (Homo sapiens) (UniProt Q05397). The experiment is described as follows: small-molecule microarray binders of FAK, primary screen, biochemical, 635/667 nm fluorescence, BSA, DTT (AID 1130).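 Note: composite of spot emission at 667 nm and signal to noise over triplicate slides.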 As to conditions: PTK2 binding, 635 nm fluorescence, higher = more signal.
Experiment [14] concerns Fibrinogen (Alexa647-labelled). The experiment is described as follows: fibrinogen binders on compound microarrays, profiling panel, artefact control for SMM control-protein annotation, biochemical, small-molecule microarray, 635/667 nm fluorescence (AID 1131).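 Note: z-score merges 667 nm fluorescence with per-spot signal-to-noise over triplicate slides.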 The following applies: fibrinogen-A647 binding fluorescence, higher = more signal.
Experiment [15] concerns the target Follistatin (Homo sapiens) (UniProt P19883). The experiment is described as follows: follistatin binders on small-molecule microarrays, primary screen, biochemical, small-molecule microarray, 635/667 nm fluorescence (AID 1132). The following applies: FST binding, 635 nm fluorescence, higher = more signal.
For experiment [16], the target named is Fibroblast growth factor 2 (Homo sapiens) (UniProt P09038). The experiment in a line: FGF2 binders on small-molecule microarrays, primary screen, biochemical, small-molecule microarray, 635/667 nm fluorescence (AID 1133). As to conditions: small-molecule microarray binding, FGF2, fluorescence 635/667; higher = more signal.
Sequence of Fibroblast growth factor 2 (Homo sapiens) (P09038 whole entry, looked up): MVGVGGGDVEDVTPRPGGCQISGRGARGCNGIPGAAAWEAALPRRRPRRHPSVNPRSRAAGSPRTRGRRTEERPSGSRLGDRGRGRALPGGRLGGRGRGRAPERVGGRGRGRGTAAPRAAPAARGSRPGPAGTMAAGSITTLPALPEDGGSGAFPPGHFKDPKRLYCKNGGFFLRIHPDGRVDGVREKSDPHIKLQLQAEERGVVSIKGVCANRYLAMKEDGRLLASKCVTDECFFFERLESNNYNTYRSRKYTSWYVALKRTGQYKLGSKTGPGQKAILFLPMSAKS
Experiment [17] in a line: mitochondrial membrane potential change in A549 cells, profiling panel, cell-based, JC-1 fluorescence, basal, 24 h, 100 nL (AID 1138).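 Note: A549 lung adenocarcinoma cells under basal conditions with no added stimulus; test concentration not given here.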 As to conditions: higher = more signal.
Experiment [18] deals with Lefty1. The experiment in a line: Lefty1 binders on small-molecule microarrays, primary screen, biochemical, small-molecule microarray, 635/667 nm fluorescence (AID 1139). As to conditions: small-molecule microarray binding, fluorescence 635/667; higher = more signal.
For experiment [19], the system named is wheat germ agglutinin (Triticum aestivum), Alexa647-labelled. The experiment is described as follows: wheat germ agglutinin binders on compound microarrays, profiling panel, artefact control for SMM control-protein annotation, biochemical, small-molecule microarray, 635/667 nm fluorescence (AID 1140).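 Note: score merges 667 nm feature emission with signal to noise over triplicate slides.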 The following applies: WGA-A647 binding, 635 nm fluorescence, higher = more signal.

Experiment [20] deals with Luciferin 4-monooxygenase (Photinus pyralis) (UniProt P08659). The experiment is described as follows: firefly luciferase enzyme inhibitors, primary screen, biochemical, luminescence, purified enzyme, 2006 set (AID 1141).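 Note: cell-free assay with purified firefly luciferase at 100 ng per well in PBS; test concentration not given here.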 The following applies: SteadyGlo luminescence, 30 min, higher = more signal, called active from +8 up or from −8 down.
Sequence of Luciferin 4-monooxygenase (Photinus pyralis) (P08659 whole entry, looked up): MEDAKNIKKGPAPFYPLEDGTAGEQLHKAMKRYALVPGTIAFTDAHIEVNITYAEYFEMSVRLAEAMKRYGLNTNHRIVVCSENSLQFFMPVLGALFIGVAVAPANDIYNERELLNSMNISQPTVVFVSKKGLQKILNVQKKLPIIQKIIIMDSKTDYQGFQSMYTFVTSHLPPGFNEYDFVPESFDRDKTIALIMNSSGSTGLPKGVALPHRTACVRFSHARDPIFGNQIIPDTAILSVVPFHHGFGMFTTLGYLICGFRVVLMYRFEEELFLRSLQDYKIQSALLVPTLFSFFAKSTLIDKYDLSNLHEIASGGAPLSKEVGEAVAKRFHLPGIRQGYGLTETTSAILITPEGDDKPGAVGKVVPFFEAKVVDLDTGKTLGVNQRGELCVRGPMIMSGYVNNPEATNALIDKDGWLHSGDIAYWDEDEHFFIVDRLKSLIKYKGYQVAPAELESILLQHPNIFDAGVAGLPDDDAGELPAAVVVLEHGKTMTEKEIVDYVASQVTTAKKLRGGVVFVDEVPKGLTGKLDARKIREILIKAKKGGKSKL

Sequence of Focal adhesion kinase 1 (Homo sapiens) (Q05397 whole entry, looked up): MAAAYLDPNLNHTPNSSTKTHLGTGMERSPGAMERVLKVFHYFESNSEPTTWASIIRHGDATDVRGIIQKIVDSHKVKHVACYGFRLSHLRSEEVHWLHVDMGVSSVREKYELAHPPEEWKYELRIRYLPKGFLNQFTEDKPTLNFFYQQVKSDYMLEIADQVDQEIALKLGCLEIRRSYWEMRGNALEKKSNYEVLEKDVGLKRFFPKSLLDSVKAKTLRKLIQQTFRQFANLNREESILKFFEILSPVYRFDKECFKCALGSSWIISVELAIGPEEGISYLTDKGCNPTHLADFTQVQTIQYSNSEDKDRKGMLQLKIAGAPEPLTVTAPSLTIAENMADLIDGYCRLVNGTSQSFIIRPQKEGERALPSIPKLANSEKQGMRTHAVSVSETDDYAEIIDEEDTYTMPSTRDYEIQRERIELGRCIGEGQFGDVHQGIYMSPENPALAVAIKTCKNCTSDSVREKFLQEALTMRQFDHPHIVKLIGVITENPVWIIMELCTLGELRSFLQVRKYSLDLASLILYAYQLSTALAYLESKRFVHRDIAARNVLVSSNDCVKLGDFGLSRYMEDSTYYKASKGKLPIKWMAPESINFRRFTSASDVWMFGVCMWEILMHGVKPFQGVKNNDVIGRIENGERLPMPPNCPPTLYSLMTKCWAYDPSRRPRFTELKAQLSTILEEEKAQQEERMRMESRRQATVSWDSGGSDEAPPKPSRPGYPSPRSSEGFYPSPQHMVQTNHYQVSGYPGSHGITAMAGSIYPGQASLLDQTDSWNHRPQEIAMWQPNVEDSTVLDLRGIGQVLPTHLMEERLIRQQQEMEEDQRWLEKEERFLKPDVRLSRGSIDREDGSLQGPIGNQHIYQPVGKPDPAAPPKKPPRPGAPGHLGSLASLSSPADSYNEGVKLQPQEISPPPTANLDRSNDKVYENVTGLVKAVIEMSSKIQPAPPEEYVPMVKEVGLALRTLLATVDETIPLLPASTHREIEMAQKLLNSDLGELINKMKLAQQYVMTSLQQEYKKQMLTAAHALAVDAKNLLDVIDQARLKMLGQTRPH
Sequence of Follistatin (Homo sapiens) (P19883 whole entry, looked up): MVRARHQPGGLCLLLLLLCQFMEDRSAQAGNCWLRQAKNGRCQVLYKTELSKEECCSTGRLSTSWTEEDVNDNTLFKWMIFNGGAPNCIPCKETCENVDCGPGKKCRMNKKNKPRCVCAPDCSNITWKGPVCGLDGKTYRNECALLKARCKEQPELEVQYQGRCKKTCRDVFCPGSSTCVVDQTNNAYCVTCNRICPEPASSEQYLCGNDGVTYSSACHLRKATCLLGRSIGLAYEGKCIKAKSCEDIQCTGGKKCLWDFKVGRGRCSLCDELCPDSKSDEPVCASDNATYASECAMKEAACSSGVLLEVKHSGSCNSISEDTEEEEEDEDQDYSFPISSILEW
Sequence of Concanavalin-A (Canavalia ensiformis) (P02866 whole entry, looked up): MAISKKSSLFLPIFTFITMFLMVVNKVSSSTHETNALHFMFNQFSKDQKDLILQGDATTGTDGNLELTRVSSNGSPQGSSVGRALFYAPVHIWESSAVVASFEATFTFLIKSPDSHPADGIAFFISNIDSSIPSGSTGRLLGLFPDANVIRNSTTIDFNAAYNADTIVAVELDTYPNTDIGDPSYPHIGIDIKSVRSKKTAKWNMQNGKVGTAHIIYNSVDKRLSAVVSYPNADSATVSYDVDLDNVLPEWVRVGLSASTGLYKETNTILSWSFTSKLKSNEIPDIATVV

Consider `CC(CCN1CCc2nc(-c3ccccc3)c(-c3ccccc3)cc2C1)=NOC[C@@H](C)[C@H](OCc1ccccc1)C(C)C`, for which the composite z-score was 0.474 in [1]; 0.0375 in experiment [3]; -0.177 in experiment [4]; -0.0642 in [5]; 0.271 in experiment [6]; -0.2 in experiment [7]. Besides, the composite z-score in [8] was -1.19; in experiment [9], -1.11; in experiment [10] it was -0.198; in experiment [11], 1.45; in [12] it was -1.69; in [13], 0.123. For the same molecule, the composite z-score in experiment [14] is -0.242; in experiment [15] it was -1.45; in experiment [16] it was -1.14; in experiment [18], -0.677; in experiment [19], -0.469. Also, the composite Z-score in experiment [2] was -0.193 (inactive). Further, the z-score in experiment [17] was 0.436; in experiment [20] it was -1.09 (inactive).

For the molecule `CO[C@@H]1COC(=O)CC=C[C@@H](C)[C@@H]2C=C[C@@H](O)[C@@H](COC(=O)CC=C[C@H]1C)O2`, the composite z-score in [1] was -0.805; in experiment [3], 0.0864; in experiment [4], -0.16; in experiment [5] it was -0.235; in experiment [6] it was -0.635; in experiment [7] it was 0.156. Besides, the composite z-score was 0.228 in experiment [8]; 1.38 in experiment [9]; -0.363 in [10]; 0.235 in experiment [11]; -0.912 in [12]; -0.0662 in [13]. Also, the composite z-score is -1.24 in experiment [14]; 1.33 in experiment [15]; 1.1 in [16]; 1.47 in [18]; -0.38 in [19]. Moreover, the composite Z-score in experiment [2] is 0.142 (inactive). Further, the z-score in experiment [17] is -0.443; in [20], -2.29 (inactive).

With `COc1ccc(O[C@H]2C=C[C@@H](c3ccccc3)O[C@@H]2COC(=O)CCC(C)=NO[C@H](C)c2cn([C@@H]3COC[C@H]3O)nn2)cc1`, the composite z-score in experiment [1] is 0.454; in experiment [3] it was -0.015; in experiment [4] it was -0.211; in experiment [5], -0.106; in experiment [6], -0.208; in experiment [7], 0.263. For the same molecule, the composite z-score in experiment [8] came out at 0.771; in [9] it was 0.656; in [10], 0.427; in [11] it was 1; in experiment [12] it was 0.225; in experiment [13] it was 0.149. The composite z-score in experiment [14] was 0.517; in experiment [15], 0.368; in experiment [16], 0.459; in experiment [18], 0.701; in experiment [19] it was -0.151. Further, in [2], the composite Z-score was 0.362 (inactive). Moreover, the z-score was -1.56 in [17] and 0.884 (inactive) in [20].

Consider `CCOC(=O)CCN1C(=O)[C@H]2[C@H]3[C@H](O)[C@H](O)CC(=NOC[C@@H](O)COCc4ccco4)[C@@H]3CC[C@H]2C1=O`, for which the composite z-score was 0.723 in experiment [1]; -0.0932 in experiment [3]; -0.124 in experiment [4]; 0.214 in experiment [5]; 0.171 in [6]; 0.256 in experiment [7]. The composite z-score in [8] was 0.0665; in experiment [9], 0.457; in experiment [10], 0.318; in [11], 1.08; in experiment [12], -0.0069; in [13], 0.144. In addition, the composite z-score in [14] is 0.825; in experiment [15], -0.977; in experiment [16], 0.225; in [18], -0.219; in experiment [19], 0.0513. Further, the composite Z-score in [2] is -0.244 (inactive). Also, the z-score in [17] was 0.928; in [20], 0.542 (inactive).

As for `CCCC[C@@H](O)C1=C(C)C[C@H]2C(=O)N(Cc3ccccc3)C(=O)[C@H]2[C@H]1CO`, the composite z-score in [1] is 0.0852; in experiment [3] it was -0.0175; in [4] it was -0.133; in [5], -0.215; in experiment [6], -0.377; in experiment [7] it was 0.0292. In addition, the composite z-score is 0.241 in experiment [8]; 0.538 in [9]; 0.321 in experiment [10]; 0.314 in experiment [11]; 0.0359 in experiment [12]; -0.0945 in experiment [13]. The composite z-score is -0.0897 in experiment [14]; 0.438 in experiment [15]; 0.828 in [16]; 0.492 in experiment [18]; -0.423 in [19]. In addition, the composite Z-score in experiment [2] is -0.041 (inactive). Also, the values for the z-score in experiment [17] and in experiment [20] were 0.923 and -0.467 (inactive), respectively.
